From PubChem BioAssay
Calls of active or inactive are those of the source. Unless noted, no rule for the calls is given here.

Columns and labels:
[1] = anti-His antibody binders, primary screen, artefact control for SMM control protein annotation, biochemical, small-molecule microarray, 635 nm fluorescence (AID 1128); details: anti-His Alexa647 antibody binding, higher = more signal;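 also: score merges feature fluorescence with signal-to-noise for each printed compound spot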
[2] = system: Human papillomavirus type 1a E7 protein (residues 1-88); assay: HPV1a E7 small-molecule binders, primary screen, biochemical, small-molecule microarray, residues 1-88, 635 nm (AID 1129); details: small-molecule microarray binding, fluorescence 635 nm; higher = more signal
[3] = target: Focal adhesion kinase 1 (Homo sapiens) (UniProt Q05397); assay: small-molecule microarray binders of FAK, primary screen, biochemical, 635/667 nm fluorescence, BSA, DTT (AID 1130); details: PTK2 binding, 635 nm fluorescence, higher = more signal;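 also: composite of spot emission at 667 nm and signal to noise over triplicate slides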
[4] = system: Fibrinogen (Alexa647-labelled); assay: fibrinogen binders on compound microarrays, profiling panel, artefact control for SMM control-protein annotation, biochemical, small-molecule microarray, 635/667 nm fluorescence (AID 1131); details: fibrinogen-A647 binding fluorescence, higher = more signal;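 also: z-score merges 667 nm fluorescence with per-spot signal-to-noise over triplicate slides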
[5] = target: Follistatin (Homo sapiens) (UniProt P19883); assay: follistatin binders on small-molecule microarrays, primary screen, biochemical, small-molecule microarray, 635/667 nm fluorescence (AID 1132); details: FST binding, 635 nm fluorescence, higher = more signal
[6] = target: Fibroblast growth factor 2 (Homo sapiens) (UniProt P09038); assay: FGF2 binders on small-molecule microarrays, primary screen, biochemical, small-molecule microarray, 635/667 nm fluorescence (AID 1133); details: small-molecule microarray binding, FGF2, fluorescence 635/667; higher = more signal
[7] = mitochondrial membrane potential change in A549 cells, profiling panel, cell-based, JC-1 fluorescence, basal, 24 h, 100 nL (AID 1138); details: higher = more signal;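 also: A549 lung adenocarcinoma cells under basal conditions with no added stimulus; test concentration not given here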
[8] = system: Lefty1; assay: Lefty1 binders on small-molecule microarrays, primary screen, biochemical, small-molecule microarray, 635/667 nm fluorescence (AID 1139); details: small-molecule microarray binding, fluorescence 635/667; higher = more signal
[9] = system: wheat germ agglutinin (Triticum aestivum), Alexa647-labelled; assay: wheat germ agglutinin binders on compound microarrays, profiling panel, artefact control for SMM control-protein annotation, biochemical, small-molecule microarray, 635/667 nm fluorescence (AID 1140); details: WGA-A647 binding, 635 nm fluorescence, higher = more signal;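 also: score merges 667 nm feature emission with signal to noise over triplicate slides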
[10] = target: Luciferin 4-monooxygenase (Photinus pyralis) (UniProt P08659); assay: firefly luciferase enzyme inhibitors, primary screen, biochemical, luminescence, purified enzyme, 2006 set (AID 1141); details: SteadyGlo luminescence, 30 min, higher = more signal, called active from +8 up or from −8 down;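 also: cell-free assay with purified firefly luciferase at 100 ng per well in PBS; test concentration not given here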
[11] = system: Wnt5a (protein binding on small-molecule microarray); assay: Wnt5a binders on small-molecule microarray, primary screen, biophysical, 635/667 nm fluorescence (AID 1142); details: 635 nm fluorescence, higher = more signal;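 also: fluorescence read at 667 nm with signal to noise per printed feature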
[12] = cell viability in Huh7 cells, primary screen, cytotoxicity control for HCV replication inhibitor project, CellTiter-Glo luminescence, basal, 48 h (AID 1143); details: Huh7 HCV replicon, higher = more signal, called active from +8 up or from −8 down;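 also: Huh7 hepatoma cells carrying a hepatitis C replication reporter with no stimulus; test concentration not given here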
[13] = P. aeruginosa biofilm formation inhibitors, primary screen, PAO1 strain, BacTiter-Glo luminescence, LB-PBS (AID 1144); details: 12 h, higher = more signal
[14] = CREB reporter modulators without forskolin, primary screen, cell-based, PC12, CRE-LacZ reporter, unstimulated (AID 1145); details: no forskolin, luminescence, 4.5 h, higher = more signal, called active from +8 up or from −8 down
[15] = CREB reporter modulators under forskolin, primary screen, cell-based, PC12, CRE-LacZ reporter, forskolin-stimulated (AID 1146); details: luminescence, 4.5 h, higher = more signal, called active from +8 up or from −8 down;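 also: PC12 cells with 6xCRE LacZ reporter stimulated by forskolin 10 µM; beta-galactosidase reporter signal reflecting CREB driven transcription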
[16] = target: Streptavidin (Streptomyces avidinii) (UniProt P22629); assay: streptavidin binders on small-molecule microarray, primary screen, artefact control for SMM compound annotation, biophysical, 635/667 nm fluorescence (AID 1147); details: streptavidin binding, higher = more signal;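 also: signal reflects streptavidin binding to arrayed compounds as a control protein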
[17] = small-molecule binders of probe aInhba, primary screen, biochemical, small-molecule microarray, 635/667 nm fluorescence (AID 1148); details: higher = more signal;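 also: score merges 667nm spot fluorescence with signal-to-noise for antibody binding to printed compounds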
[18] = target: Torsin-1A (Homo sapiens) (UniProt O14656); assay: torsin A binders from cell lysate, primary screen, small-molecule microarray, wild-type, 635/667 nm (AID 1149); details: COS7 hTOR1A-WT lysate, 635 nm fluorescence, higher = more signal
[19] = target: Torsin-1A (Homo sapiens) (UniProt O14656); assay: small-molecule binders of mutant TOR1A in lysate, primary screen, cell lysate, small-molecule microarray, COS7 lysate, 635/667 nm fluorescence (AID 1150); details: COS7 hTOR1A mutant lysate, 635 nm fluorescence, higher = more signal;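 also: score pools 667 nm emission and signal to noise measuring lysate protein binding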
[20] = system: Sonic hedgehog protein (Shh); assay: small-molecule binders of Shh protein, primary screen, biochemical, small-molecule microarray, 635/667 nm fluorescence (AID 1151); details: small-molecule microarray binding, 635 nm fluorescence; higher = more signal;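 also: Shh protein binding to compounds spotted on small-molecule microarray slides; score combines spot fluorescence intensity with signal-to-noise across triplicate slides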

Sequence of Follistatin (Homo sapiens) (P19883 whole entry, looked up): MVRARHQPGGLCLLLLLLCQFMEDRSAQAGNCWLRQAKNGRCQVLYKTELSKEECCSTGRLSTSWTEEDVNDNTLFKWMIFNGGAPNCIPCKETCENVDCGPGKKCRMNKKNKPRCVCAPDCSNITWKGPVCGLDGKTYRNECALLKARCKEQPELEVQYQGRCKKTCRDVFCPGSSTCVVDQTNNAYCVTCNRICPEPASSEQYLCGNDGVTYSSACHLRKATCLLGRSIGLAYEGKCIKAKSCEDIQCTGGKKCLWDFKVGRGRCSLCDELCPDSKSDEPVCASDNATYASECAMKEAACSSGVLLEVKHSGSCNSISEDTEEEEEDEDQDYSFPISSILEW
Sequence of Torsin-1A (Homo sapiens) (O14656 whole entry, looked up): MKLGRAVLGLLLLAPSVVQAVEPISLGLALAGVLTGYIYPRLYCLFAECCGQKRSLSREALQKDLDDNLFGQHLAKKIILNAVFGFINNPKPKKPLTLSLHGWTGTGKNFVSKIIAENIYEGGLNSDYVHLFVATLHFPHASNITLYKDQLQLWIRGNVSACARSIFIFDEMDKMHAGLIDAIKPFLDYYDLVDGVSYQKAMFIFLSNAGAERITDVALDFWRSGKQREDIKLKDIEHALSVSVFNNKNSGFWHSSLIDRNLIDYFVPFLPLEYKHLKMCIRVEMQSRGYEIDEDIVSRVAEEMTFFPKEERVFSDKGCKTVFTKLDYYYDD
Sequence of Luciferin 4-monooxygenase (Photinus pyralis) (P08659 whole entry, looked up): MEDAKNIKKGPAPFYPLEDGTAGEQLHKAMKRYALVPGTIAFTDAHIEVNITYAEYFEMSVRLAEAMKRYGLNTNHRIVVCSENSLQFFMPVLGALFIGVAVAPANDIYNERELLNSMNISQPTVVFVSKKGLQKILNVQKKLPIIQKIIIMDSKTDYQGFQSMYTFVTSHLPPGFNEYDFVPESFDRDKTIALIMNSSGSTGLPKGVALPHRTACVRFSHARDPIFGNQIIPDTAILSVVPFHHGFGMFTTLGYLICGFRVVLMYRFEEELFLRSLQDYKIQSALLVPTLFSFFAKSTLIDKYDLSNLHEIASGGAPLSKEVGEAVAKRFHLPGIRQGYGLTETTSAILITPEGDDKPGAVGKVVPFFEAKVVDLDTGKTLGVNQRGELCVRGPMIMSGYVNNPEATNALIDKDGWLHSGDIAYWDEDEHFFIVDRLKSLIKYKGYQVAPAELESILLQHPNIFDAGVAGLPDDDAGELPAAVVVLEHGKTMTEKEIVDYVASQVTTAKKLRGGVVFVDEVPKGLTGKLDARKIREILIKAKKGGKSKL
Sequence of Focal adhesion kinase 1 (Homo sapiens) (Q05397 whole entry, looked up): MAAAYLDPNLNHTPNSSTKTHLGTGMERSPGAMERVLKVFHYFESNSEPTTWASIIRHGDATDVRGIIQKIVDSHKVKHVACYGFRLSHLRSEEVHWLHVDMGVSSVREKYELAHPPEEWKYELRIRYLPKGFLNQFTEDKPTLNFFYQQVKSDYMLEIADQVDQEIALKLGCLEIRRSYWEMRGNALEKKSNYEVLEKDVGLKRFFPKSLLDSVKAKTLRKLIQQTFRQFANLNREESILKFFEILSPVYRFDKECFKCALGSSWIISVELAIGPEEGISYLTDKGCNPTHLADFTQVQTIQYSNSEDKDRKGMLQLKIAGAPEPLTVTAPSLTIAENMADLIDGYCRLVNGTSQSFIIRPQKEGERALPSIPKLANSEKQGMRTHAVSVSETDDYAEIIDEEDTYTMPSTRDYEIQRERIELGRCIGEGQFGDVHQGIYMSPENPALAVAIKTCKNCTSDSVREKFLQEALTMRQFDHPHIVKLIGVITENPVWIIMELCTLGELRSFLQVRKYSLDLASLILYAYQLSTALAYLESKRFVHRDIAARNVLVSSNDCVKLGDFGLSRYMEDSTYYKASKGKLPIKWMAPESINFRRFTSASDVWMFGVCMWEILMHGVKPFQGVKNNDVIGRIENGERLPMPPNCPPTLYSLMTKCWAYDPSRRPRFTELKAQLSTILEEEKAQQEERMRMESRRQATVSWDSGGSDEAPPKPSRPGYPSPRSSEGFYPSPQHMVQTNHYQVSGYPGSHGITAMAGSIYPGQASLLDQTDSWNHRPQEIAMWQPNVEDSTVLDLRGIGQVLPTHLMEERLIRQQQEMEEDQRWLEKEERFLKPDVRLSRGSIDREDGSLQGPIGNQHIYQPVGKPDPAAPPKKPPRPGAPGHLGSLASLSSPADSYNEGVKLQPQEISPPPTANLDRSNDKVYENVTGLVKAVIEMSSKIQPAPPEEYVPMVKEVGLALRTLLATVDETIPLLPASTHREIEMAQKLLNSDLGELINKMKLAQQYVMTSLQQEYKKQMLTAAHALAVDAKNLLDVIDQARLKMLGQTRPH
Sequence of Fibroblast growth factor 2 (Homo sapiens) (P09038 whole entry, looked up): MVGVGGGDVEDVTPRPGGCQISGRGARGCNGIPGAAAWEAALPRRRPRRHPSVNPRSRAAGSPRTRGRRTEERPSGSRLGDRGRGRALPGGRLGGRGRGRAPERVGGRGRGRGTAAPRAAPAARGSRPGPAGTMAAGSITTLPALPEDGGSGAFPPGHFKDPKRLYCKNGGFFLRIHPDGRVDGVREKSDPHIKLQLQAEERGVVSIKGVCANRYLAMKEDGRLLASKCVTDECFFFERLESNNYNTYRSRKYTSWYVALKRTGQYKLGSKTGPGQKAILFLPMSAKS
Sequence of Streptavidin (Streptomyces avidinii) (P22629 whole entry, looked up): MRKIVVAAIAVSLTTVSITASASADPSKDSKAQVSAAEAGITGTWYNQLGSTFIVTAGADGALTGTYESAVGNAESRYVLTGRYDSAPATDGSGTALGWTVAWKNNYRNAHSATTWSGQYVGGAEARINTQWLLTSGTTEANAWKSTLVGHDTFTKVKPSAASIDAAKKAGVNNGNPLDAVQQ

Row | Compound | composite z-score [1] | composite z-score [2] | composite z-score [3] | composite z-score [4] | composite z-score [5] | composite z-score [6] | z-score [7] | composite z-score [8] | composite z-score [9] | z-score [10] | composite z-score [11] | z-score [12] | z-score [13] | z-score [14] | z-score [15] | composite z-score [16] | composite z-score [17] | composite z-score [18] | composite z-score [19] | composite z-score [20]
1 | CCOC(=O)C[C@H]1[C@H](OC(=O)c2ccc(C(=O)c3ccccc3)cc2)[C@@H](NC(=O)c2ccc3ccccc3c2)c2cc(OCCCO)ccc2N1C(=O)c1ccc2ccccc2n1 | 0.565 | 0.578 | 0.44 | 0.892 | 0.331 | 0.851 | 2.1 | 0.704 | 0.0601 | -0.818 (inactive) | 0.289 | 0.311 (inactive) | -0.0217 (inactive) | -0.244 (inactive) | -0.643 (inactive) | 0.129 | -0.0774 | 0.182 | 0.819 | 0.94
2 | O=C1C2C=CC(C(O)c3cccc(O)c3)N(Nc3ccccc3F)C2C(=O)N1c1ccccc1 (stereo not given) | 0.933 | 0.137 | 0.158 | 0.327 | 0.434 | -0.214 | -0.846 | 0.474 | 0.248 | 0.883 (inactive) | -0.333 | -6.08 (inactive) | -2.21 (inactive) | -0.471 (inactive) | -0.556 (inactive) | -0.344 | -0.21 | -0.701 | 0.239 | 0.0048
3 | CN(C)CCCC[C@@H]1NC(=O)[C@H]2C[C@@H](C(=O)O)[C@@H](c3cccc(OCCO)c3)N2C1=O | 3.17 | -0.209 | 0.239 | 0.564 | 1.4 | 0.977 | 1.29 | 1.45 | 0.734 | -1.9 (inactive) | 0.205 | -0.0686 (inactive) | -0.43 (inactive) | 0.0124 (inactive) | 0.0684 (inactive) | -0.414 | 0.216 | 0.717 | 1.1 | 1.84
4 | CCOC(=O)C[C@H]1[C@H](OC(=O)c2ccc(-c3ccccc3)cc2)[C@@H](NC(=O)CC(C)C)c2cc(OCCCO)ccc2N1C(=O)Cc1ccc(OC)cc1 | -0.283 | 0.686 | 0.0381 | 0.54 | -0.195 | 0.0007 | 0.598 | -0.276 | 0.535 | 0.491 (inactive) | 0.0564 | -0.155 (inactive) | 0.606 (inactive) | 0.0035 (inactive) | -0.163 (inactive) | 0.438 | -0.0223 | -0.111 | 0.508 | -0.307
5 | O=C1C2C=CC(C(O)c3ccc([N+](=O)[O-])cc3)N(Nc3ccccc3)C2C(=O)N1c1ccccc1 (stereo not given) | 0.175 | 0.976 | 1.38 | 1.02 | 0.544 | -0.239 | -0.467 | 0.27 | 0.611 | -0.284 (inactive) | 0.0051 | 0.0203 (inactive) | -0.0023 (inactive) | -0.333 (inactive) | 0.495 (inactive) | -0.146 | -0.101 | -0.132 | 0.221 | -0.653
6 | Cc1ccc(S[C@]2(C(=O)NCCCN(C)C)CC(=O)N(Cc3ccccc3Cl)[C@@H]2c2ccc(CO)cc2I)cc1 | -0.704 | -0.522 | 0.404 | -1.05 | -0.667 | -1.09 | 0.935 | -0.767 | 1.17 | -0.543 (inactive) | -0.256 | -0.826 (inactive) | 0.601 (inactive) | 0.0924 (inactive) | 0.752 (inactive) | -0.245 | -0.157 | -0.601 | -0.679 | -0.995
7 | CCOC(=O)C1=CCC(c2cc3ccccc3[nH]2)N(S(=O)(=O)c2ccccc2[N+](=O)[O-])C1 (stereo not given) | 0.584 | 1.2 | 0.501 | 0.0547 | 0.574 | -0.103 | 1.05 | 0.306 | 0.896 | -0.0781 (inactive) | 0.379 | -5.05 (inactive) | -0.295 (inactive) | -0.172 (inactive) | -0.0943 (inactive) | -0.141 | -0.101 | 0.0459 | 0.609 | -0.312
8 | COCCOC(=O)N1C(=O)[C@@]2(c3cc(C#CCC(C(=O)OC)C(=O)OC)ccc31)[C@H](C(=O)N1CCc3cc(OC)c(OC)cc3C1)[C@H]1C(=O)O[C@H](c3ccccc3)[C@H](c3ccccc3)N1[C@@H]2c1ccc(O)cc1 | 1.82 | 1.21 | 0.221 | 0.787 | 1.36 | 1.59 | -0.132 | 1.11 | 1.05 | 1.01 (inactive) | 0.44 | -0.607 (inactive) | 0.0314 (inactive) | 0.0653 (inactive) | -0.572 (inactive) | 0.286 | 0.134 | 1.32 | 0.864 | 1.9
9 | CN(C)C(=O)[C@]1(Cc2ccccc2CN=[N+]=[N-])N=C(c2ccc(OCCCO)cc2)O[C@@H]1c1ccccc1N=[N+]=[N-] | 0.266 | 1.23 | 0.977 | 1.02 | 1.18 | -0.0347 | 0.568 | -0.136 | 1.12 | -9.41 (active) | 0.397 | -3.07 (inactive) | -0.406 (inactive) | -0.79 (inactive) | -0.969 (inactive) | 1.34 | 0.177 | 0.0095 | 0.25 | -0.946
10 | CCCCC(O)C1C=CC2C(=O)N(C)C(=O)C2N1Nc1ccccc1 (stereo not given) | 1.86 | 0.603 | 0.383 | 0.416 | 0.0471 | -0.614 | -0.771 | -0.291 | 0.0187 | 0.16 (inactive) | 0.0991 | 0.898 (inactive) | -0.556 (inactive) | -0.14 (inactive) | 0.721 (inactive) | 0.264 | 0.106 | 0.29 | 0.0531 | -0.768
